# Results filed as inconclusive are left out. A number with no mark means an inactive call. Activity calls are given as the source filed them. Calls come from the whole dose curve; tested in HEK293 reporter line.
# Assay: qHTS for Inhibitors of the Functional Ribonucleoprotein Complex (vRNP) of Lassa (LASV) Arenavirus: Viability assay - alamar blue signal for LASV Primary Screen (AID 1347083); note: nearly all actives have a fitted effect of over 80% in size
# Settings: cell viability, alamar blue fluorescence (LASV minigenome counter-screen); series mostly up to 57.5 µM; activity change, negative = reduced viability: at the top concentration
# % is set by controls: 0 for no effect and ±100 for the full control effect; potency is the fitted concentration of half-maximal effect.
SMILES,Potency,"activity change, negative = reduced viability"
CC(=O)Nc1nc(C)c(-c2ccc(Cl)c(S(=O)(=O)NCCO)c2)s1,1370 nM (active),–
Cc1nc(C(N)=O)nc2ccccc12,–,5.71%
CC1(C)C2CC1[C@@](C)(O)[C@H](O)C2 (some centres undefined),–,0.316%
CC(=O)OC[C@H]1O[C@@H](O[C@H]2C[C@]3(C)C(C[C@@H](O)C4C([C@]5(C)CC[C@@H](C(C)(C)O)O5)CC[C@]43C)[C@@]3(C)CC[C@H](O)C(C)(C)C23)[C@H](O[C@@H]2O[C@@H](C)[C@H](O)[C@@H](O)[C@H]2O)[C@@H](O)[C@@H]1O (some centres undefined),–,2.81%
NC(C(=O)O)C1ON=C(Cl)C1O (centres undefined),–,-1.2%
CC(C)=C[C@H]1C[C@H](C)[C@H]2CC[C@H](C)c3c(O[C@@H]4OC[C@@H](O)[C@H](O)C4O)c(O)c(C)c1c32 (some centres undefined),–,2.03%
CC1(C)C[C@H](O)[C@@]23C[C@@H](OC2=O)[C@]2(C)C(=CCC4[C@@]5(C)CC[C@H](O)C(C)(C)C5CC[C@]42C)[C@@H]3C1 (some centres undefined),–,14.2%
CC12CCC(=O)C=C1C(O)CC1C2CCC2(C)C1CCC2(O)C(=O)CO (centres undefined),–,1.7%
CNCC(=O)O,–,28.3%
C=C[C@]1(C)C=C2C(=O)[C@@]3(O)OC(=O)[C@@]4(CCCC(C)(C)[C@H]34)[C@@]2(O)CC1,–,-19.9%
CC(C)=CCc1c(O)cc(O)c2c1OC(c1ccc(O)cc1)CC2=O (centres undefined),–,6.52%
COc1cc2c(cc1OC)[C@H]1C(=O)c3ccc4c(c3O[C@H]1CO2)C[C@@H](C(C)(C)O)O4,–,4.54%
CC(C)COC(=O)c1ccccc1,–,-0.269% [at 115 µM]
COc1ccc(-c2coc3cc(OC(C)=O)c(OC)cc3c2=O)cc1,–,-12.5%
CC1=CC=C(C(C)C)CC1,–,10.3% [at 115 µM]
N#CC(c1ccc(O)cc1)N1CCCCC1 (centres undefined),–,1.21%
CC(=O)C1CCC2(O)C3CCC4=CC(=O)CCC4(C)C3CCC12C (centres undefined),–,0.432%
Cc1ccc(C(C)C)cc1O,–,14.8% [at 115 µM]
CC(=Cc1ccccc1)C=C1SC(=S)N(CC(=O)O)C1=O,–,4.39%
O=C1c2ccccc2C(=O)c2c(O)ccc(O)c21,–,0.297%

SMILES,Potency,"activity change, negative = reduced viability"
O=C(/C=C/c1ccc(O)c(O)c1)O[C@@H]1C[C@](O)(C(=O)O)C[C@@H](O)[C@H]1O,–,6.51%
Cc1cc2c(c(CO)c1CCO)C(=O)[C@@H](C)[C@@H]2O,–,10.9%
COc1ccc(C(=O)OC2C[C@H]3CC[C@@H](C2)N3O)cc1OC (some centres undefined),–,21.6%
C=C1C[C@@]23CC4C5[C@@]6(C)C[C@H](O)C[C@@]57C2[C@H](O)[C@@H]1[C@H](O)[C@H]3[C@H]7N4C6,–,-1.96%
C[C@@]12C[C@@]3(O)O[C@@H](O1)[C@]1(COC(=O)c4ccccc4)[C@@H]3C[C@@]12O[C@@H]1O[C@H](CO)[C@@H](O)[C@H](O)[C@@H]1O,–,14.1%
CC1(C)CCC[C@@]2(C)CC=C(C(=O)O)[C@@H]3C[C@]312,–,-9.26%
COC(=O)c1c(C)cc(O)c(C=O)c1O,–,11.9%
CCCCC/C=C\C/C=C\C[C@H](O)/C=C/C=C\CCCC(=O)O,–,15% [at 0.757 µM]
CC1=C2C(=O)C3C(CC=C4CC(O)CCC43C)C2CCC12OC1CC(C)CNC1C2C (centres undefined),–,7.17%
C=CCc1c(OC)ccc2ccc(=O)oc12,–,12.7%
O=c1cc(CCc2ccccc2)oc2cccc(O)c12,–,4.77%
COC(=O)C1=COC(O[C@H]2OC(CO)[C@H](O)C(O)C2O)[C@H]2C1C(=O)C[C@@H]2C (some centres undefined),–,-0.57%
COc1cc2c(c(OC)c1CC=C(C)C)C[C@H](c1ccc(O)cc1O)CO2,–,18.2%
CC(C)NC(=O)NCCCCCCS(C)=O (centres undefined),–,12.6%
CCCCCCCCCC(=O)OCC,–,-43.3% [at 115 µM]
CC(=O)OC[C@]12CCC(C)=C[C@H]1O[C@@H]1[C@H](O)[C@@H](OC(C)=O)[C@@]2(C)[C@]12CO2,–,-144%
CCCCCCCCOC(C)=O,–,16.2% [at 115 µM]
C#CCCCCCCCCCCCc1ccco1,–,6.37%
FC(F)c1nc2ccccc2n1-c1nc(N2CCOCC2)nc(N2CCOCC2)n1,3060 nM (active),–

# — PubChem BioAssay (NCATS)
